Assay [1] can be described thus: NCI Yeast Anticancer Drug Screen. Data for the rad50 strain (AID 155).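 Further: 0% = growth of vehicle-only cultures of the same strain.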 Conditions: S. cerevisiae rad50 strain growth inhibition; at 50.0 µM; stronger effect = higher value. Put shortly:
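Yeast carrying a defined DNA repair defect were exposed to test compounds, and growth was compared with vehicle-treated controls to give percent inhibition.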

The nature of assay [2]: NCI Yeast Anticancer Drug Screen. Data for the mec2-1 strain (AID 157). Conditions: S. cerevisiae mec2-1 strain, at 50.0 µM, stronger effect = higher value. Put shortly:
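Yeast mec2-1 mutant treated with compound. Readout: growth inhibition vs vehicle controls.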

Assay [3] is described as follows: NCI Yeast Anticancer Drug Screen. Data for the sgs1 mgt1 strain (AID 161).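 Further: 0% = growth of cultures given vehicle only.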 Conditions: S. cerevisiae sgs1 mgt1 strain, at 50.0 µM, stronger effect = higher value. Put shortly:
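Inhibition of yeast growth, normalised to vehicle-treated controls, is reported for a strain bearing genetic alterations in DNA damage repair.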

Assay [4] in a line: NCI Yeast Anticancer Drug Screen. Data for the cln2 rad14 strain (AID 165).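 Further: 0% = growth equal to vehicle treated cultures.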 Conditions: S. cerevisiae cln2 rad14 strain, at 50.0 µM, stronger effect = higher value. Put shortly: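 cln2 rad14 yeast strain; compound exposure; growth inhibition read vs vehicle controls.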
Assay [5] can be described thus: NCI Yeast Anticancer Drug Screen. Data for the bub3 strain (AID 167). Conditions: S. cerevisiae bub3 mutant strain, at 50.0 µM, stronger effect = higher value. Summed up:
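Compounds were applied to a genetically altered yeast strain carrying a cell-cycle control defect. Growth inhibition was scored against vehicle-treated controls.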

A short description of assay [6]: NCI Yeast Anticancer Drug Screen. Data for the mlh1 rad18 strain (AID 175). Conditions: S. cerevisiae mlh1 rad18 strain growth inhibition; at 50.0 µM; stronger effect = higher value. Put shortly: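 Yeast w/ defined DNA-repair lesions; compound exposure; growth vs vehicle controls → % inhibition.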

Experimental findings from PubChem BioAssay (NCI) are described below.

SMILES strings stand for the structures. About 79,000 compounds went through this panel and 15% of them were active in at least one assay; those are over-represented in the sample as a whole. A number with no mark means an inactive call. Active and inactive are the calls of the source. No stated cut-off is given here; in the data, active means growth inhibition above about 70%; inactive means the rest. Where a SMILES comes first, the peptide text is derived from it. [ ]: non-standard residue; d: D form. The star is where a group is joined. ξ: configuration not given here. Cbz = O=C(OCc1ccccc1)*; ξP = O=C(O)C1CCCN1

`COc1ccc2c3c(ccc2c1)C1C(=O)OC(=O)C1CC3` (stereo not drawn): the growth inhibition in assay [1] was -2.6%; in assay [2] it was 8.6%; in assay [3], 6.5%; in assay [4], -36.6%; in assay [5], -5.95%; in assay [6] it was 11.2%.

On to `c1ccc2c(c1)Cc1ccccc1-2`, for which the growth inhibition was 1.5% in assay [1]; -17.2% in assay [2]; -10.6% in assay [3]; -19.5% in assay [4]; -20.9% in assay [5]; -19.1% in assay [6].

For the compound `CC(=O)Oc1cccc2c1C(=O)c1ccccc1C2=O`, the growth inhibition is 30% in assay [1]; 5.3% in assay [2]; 22.4% in assay [3]; -4.2% in assay [4]; 11.3% in assay [5]; -10% in assay [6].

For `CC([C@H]1CC[C@H]2[C@@H]3CC=C4C[C@@H](O)CC[C@]4(C)[C@H]3CC[C@]12C)C(O)(c1ccccc1)c1ccccc1` (stereo partly drawn), the growth inhibition is 40.9% in assay [1]; 19.8% in assay [2]; 43.4% in assay [3]; 37.6% in assay [4]; 23.4% in assay [5]; 25.2% in assay [6].

As for `BrC1C2=C(c3ccccc31)C(Br)c1ccccc12` (stereo not drawn), the growth inhibition was 14.9% in assay [1]; 4.05% in assay [2]; 15.3% in assay [3]; 28.8% in assay [4]; -12.3% in assay [5]; 1.7% in assay [6].

On to `C=CCOC(=O)OCCO`, for which the growth inhibition in assay [1] was 5.95%; in assay [2], -0.55%; in assay [3], -2.8%; in assay [4], -34.5%; in assay [5], -5.5%; in assay [6] it was -15.9%.

As for `COc1ccc(C2(C)OC(=O)c3ccccc32)c2ccccc12` (stereo not drawn), the growth inhibition in assay [1] is 71% (active); in assay [2] it was 49.9%; in assay [3], 46.3%; in assay [4] it was 39.2%; in assay [5], 73.2% (active); in assay [6], 65.7%.

For the compound `NC1=C(O)C(=O)C(c2ccccc2)O1` (stereo not drawn), the growth inhibition in assay [1] was -29.2%; in assay [2], -12.2%; in assay [3], -4.15%; in assay [4], -24.2%; in assay [5], -8.9%; in assay [6] it was 2.5%.

Consider `CN(CC(C)(C)C=O)C(=O)c1ccccc1`, for which the growth inhibition is 8.05% in assay [1]; -5.45% in assay [2]; -10% in assay [3]; -8.3% in assay [4]; -19.1% in assay [5]; -1% in assay [6].

Take `O=C1NC(=Nc2ccccc2Cl)SC1C(=O)Nc1ccc([N+](=O)[O-])cc1[N+](=O)[O-]` (stereo not drawn): the growth inhibition in assay [1] is 8.1%; in assay [2] it was 7.85%; in assay [3] it was -34.4%; in assay [4] it was -28.6%; in assay [5], 7.6%; in assay [6] it was -12.1%.

As for `COc1ccc(/C=C\c2cc(OC)c(OC)c(OC)c2)cc1OC`, the growth inhibition is 5.2% in assay [1]; 9.05% in assay [2]; -17.7% in assay [3]; 3.05% in assay [4]; -13.1% in assay [5]; 12% in assay [6].

For the compound `CN1CC(O)c2cc(N=NC(N)=O)c(O)cc21` (stereo not drawn), the growth inhibition in assay [1] is -16.6%; in assay [2], -9.5%; in assay [3] it was -4.85%; in assay [4] it was 5.85%; in assay [5], -7.25%; in assay [6] it was -2.45%.

As to `Nc1ncnc2c1ncn2-c1ccc(N(CCO)CCO)cc1`, the growth inhibition is 5.5% in assay [1]; -12.3% in assay [2]; -1.15% in assay [3]; -30.2% in assay [4]; -9.45% in assay [5]; 8.35% in assay [6].

Regarding `CCOC(=O)C12CCC(=O)C=C1[C@@H](C)C(=O)CC2` (stereo partly drawn), the growth inhibition in assay [1] was -20.1%; in assay [2], -48.6%; in assay [3], -41.1%; in assay [4], -10.2%; in assay [5] it was -34.7%; in assay [6] it was -23.4%.

With `Cc1cc(-c2ccccc2)n(C(C(=O)c2ccccc2)c2ccccc2)n1` (stereo not drawn), the growth inhibition was 13.8% in assay [1]; -10.4% in assay [2]; -0.15% in assay [3]; -5.6% in assay [4]; -26.7% in assay [5]; -15.2% in assay [6].

As to `Cc1ccc2c3nc4ccccc4c-3csc2c1`, the growth inhibition in assay [1] is 99.2% (active); in assay [2] it was 99.4% (active); in assay [3] it was 99.4% (active); in assay [4], 99% (active); in assay [5], 99.2% (active); in assay [6], 99.3% (active).

As to `CS(=O)(=O)OCCn1cnc2nc(NC(=O)c3ccccc3)[nH]c(=O)c21`, the growth inhibition in assay [1] is -13.1%; in assay [2] it was -20.6%; in assay [3], -12.7%; in assay [4], 0.55%; in assay [5] it was -19.2%; in assay [6], -24.6%.

Take `OC/C(I)=C(I)\C(I)=C(\I)CO`: the growth inhibition was 99.2% (active) in assay [1]; 99.3% (active) in assay [2]; 99.5% (active) in assay [3]; 99.4% (active) in assay [4]; 98.7% (active) in assay [5]; 99.4% (active) in assay [6].

Regarding `O=c1c(O)c(-c2ccccc2)oc2c(CP(=O)(O)O)cccc12`, the growth inhibition in assay [1] was 5.05%; in assay [2], -19.1%; in assay [3], -17.3%; in assay [4], -12.5%; in assay [5], -2.45%; in assay [6] it was -18%.

For `O=S(=O)(c1ccc(Cl)cc1)c1ccccc1C1=NCCN1`, the growth inhibition was -37.8% in assay [1]; -44.9% in assay [2]; -5.7% in assay [3]; 6.3% in assay [4]; -43.8% in assay [5]; -23.8% in assay [6].

Consider `CC(C)(Cc1ccc(Cl)cc1)NC(N)=O`, for which the growth inhibition in assay [1] is -35.5%; in assay [2] it was -73.7%; in assay [3] it was -21.4%; in assay [4] it was 3.1%; in assay [5] it was -44.1%; in assay [6], -31.8%.

For `CCCCOCN(COCCCC)CC(C)(C)C`, the growth inhibition in assay [1] was 20.9%; in assay [2], 14.7%; in assay [3], -10.8%; in assay [4], 14.7%; in assay [5], 19.4%; in assay [6], 19.3%.

As for `Clc1ccc(-c2oc(-c3ccc(Cl)cc3)c3ccccc23)cc1`, the growth inhibition in assay [1] was -3.85%; in assay [2], -13.2%; in assay [3], 4.75%; in assay [4], -78.2%; in assay [5], -15.5%; in assay [6], -23.6%.

As to `O=C(CCN1CCCC1)c1ccccc1`, the growth inhibition is -25.1% in assay [1]; -15.1% in assay [2]; -11.4% in assay [3]; 5.45% in assay [4]; -10.6% in assay [5]; -11.1% in assay [6].

For `O=C(CNC(=O)OCc1ccccc1)NCC(=O)N1CCCC1C(=O)O` (stereo not drawn) (Cbz-Gly-Gly-[ξP]-OH), the growth inhibition in assay [1] was -1.6%; in assay [2], 1.15%; in assay [3], -4.45%; in assay [4], 0.25%; in assay [5], -3.65%; in assay [6], -23.6%.

For `O=C1OC(=O)C2C1C1C=CC2C1(c1ccccc1)c1ccccc1` (stereo not drawn), the growth inhibition in assay [1] was 9.05%; in assay [2], 4.25%; in assay [3], 8.95%; in assay [4], -5.65%; in assay [5] it was 25.5%; in assay [6], 7%.

In the case of `O=S(=O)(OI(O)CC(F)(F)F)C(F)(F)F`, the growth inhibition in assay [1] is 30.5%; in assay [2], 48.1%; in assay [3] it was -0.65%; in assay [4], 5.9%; in assay [5], 14.5%; in assay [6], 39.5%.

With `CC(=O)OC/C(C)=N\NS(=O)(=O)c1cc(Cl)c(Cl)cc1Cl`, the growth inhibition in assay [1] is 15.1%; in assay [2], 16.4%; in assay [3] it was 15.8%; in assay [4], 13.8%; in assay [5], 6.8%; in assay [6], 13.5%.

In the case of `O=C(c1ccccc1)c1c[nH]c(=O)[nH]c1=O`, the growth inhibition was -17.1% in assay [1]; 10.2% in assay [2]; -3% in assay [3]; -3.2% in assay [4]; 0.4% in assay [5]; -26.9% in assay [6].

In the case of `c1ccc(C2Nc3ccccc3C3OCCCC23)cc1` (stereo not drawn), the growth inhibition in assay [1] was 2.35%; in assay [2], -4.3%; in assay [3], 9.8%; in assay [4] it was -9.4%; in assay [5], -20.6%; in assay [6], 1.7%.

With `O=C(O)CCc1ccc2ccccc2n1`, the growth inhibition in assay [1] was 6.3%; in assay [2] it was -6.6%; in assay [3], -19.8%; in assay [4], -0.05%; in assay [5], -20.6%; in assay [6] it was -20.2%.

For `CCc1ccc(C(=O)O)cc1S(=O)(=O)Cl`, the growth inhibition is 7.2% in assay [1]; 13.4% in assay [2]; -12.6% in assay [3]; -9.4% in assay [4]; 2.55% in assay [5]; 1.45% in assay [6].

`Cc1ccc(S(=O)(=O)Nc2ccc(O)cc2)cc1`: the growth inhibition in assay [1] was -11.2%; in assay [2] it was -15.2%; in assay [3], -15.2%; in assay [4] it was -27%; in assay [5], -7.6%; in assay [6], -5.4%.

For `c1ccc2c[n+]3cc4ccccc4cc3cc2c1`, the growth inhibition in assay [1] was 30.9%; in assay [2], 23.4%; in assay [3], 53.7%; in assay [4], 31.3%; in assay [5], 33%; in assay [6] it was 56.1%.

For `COCC(=O)C(C(C)=O)C(c1ccc2c(c1)OCO2)C(C(C)=O)C(=O)COC` (stereo not drawn), the growth inhibition was -40.5% in assay [1]; -8.25% in assay [2]; -18.9% in assay [3]; -39.5% in assay [4]; -5.75% in assay [5]; -2.6% in assay [6].

For the compound `O=S(=O)(O)CNc1ccc(Cl)cc1`, the growth inhibition in assay [1] was 15.8%; in assay [2], -12.7%; in assay [3], 4.05%; in assay [4] it was -29.7%; in assay [5], -23.1%; in assay [6], 4.05%.

As to `CNC(=O)c1ccccc1C(=N)c1ccccc1`, the growth inhibition in assay [1] was -12.6%; in assay [2] it was -5.4%; in assay [3] it was -11.2%; in assay [4], -8.05%; in assay [5] it was -9.65%; in assay [6] it was -8.35%.

With `CCN(CC)c1ccc(CO)cc1`, the growth inhibition was 7.65% in assay [1]; 4.8% in assay [2]; -22.8% in assay [3]; -9.85% in assay [4]; -1.05% in assay [5]; -13.2% in assay [6].
